Assay results from the supplement of paper PMC9262897, “Low-cost anti-mycobacterial drug discovery using engineered E. coli” (Nature Communications, 2022).
Where a name gives a salt, the structure may show the parent alone. ± gives the standard deviation of the averaged measurements.

The molecules below were run on E. coli TESEC Mtb Asd (assay: growth (OD600 after 10 h); higher = more growth (less inhibition)). Details: arabinose induction (level): High; compound 0.1 mM; raw OD600 reference: median of DMSO wells 0.331, cell-free background 0.041.
Procedure: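 TESEC E. coli strains in which the native enzyme is deleted and replaced by arabinose-inducible Mtb Asd, DapB, CysH or TrpD, each grown in its selective medium. Strains were screened against the Prestwick library at 0.1 mM and 1% DMSO in 384-well format at low and high arabinose induction. Growth is read as OD600 after 10 h in triplicate.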

| Compound | growth |
| --- | --- |
| Cc1nnc(NS(=O)(=O)c2ccc(N)cc2)s1 [Sulfamethizole] | 0.326 ± 0.045 |
| CCC1=C(C)CN(C(=O)NCCc2ccc(S(=O)(=O)NC(=O)N[C@H]3CC[C@H](C)CC3)cc2)C1=O [Glimepiride] | 0.338 ± 0.064 |
| CC1CC(OC(=O)c2ccccc2O)CC(C)(C)C1 (stereo unspecified) [Homosalate] | 0.202 ± 0.011 |
| CCCN(CCC)C(=O)C(CCC(=O)O)NC(=O)c1ccccc1 (stereo unspecified) [Proglumide] | 0.318 ± 0.075 |
| NCCc1ccc(O)c(O)c1 [Dopamine hydrochloride] | 0.335 ± 0.051 |
| OCCN1CCN(CCCN2c3ccccc3Sc3ccc(Cl)cc32)CC1 [Perphenazine] | 0.0588 ± 0.0034 |
| CCN(CC)CCOC(=O)C1(C2CCCCC2)CCCCC1 [Dicyclomine hydrochloride] | 0.137 ± 0.014 |
| Cc1cc(-c2ccccc2)nnc1NCCN1CCOCC1 [Minaprine dihydrochloride] | 0.212 ± 0.028 |
| CCC1(C)CC(=O)NC1=O (stereo unspecified) [Ethosuximide] | 0.38 ± 0.03 |
| COc1nc(C)nc(Cl)c1NC1=NCCN1 [Moxonidine] | 0.248 ± 0.033 |
| COC(=O)Nc1nc2cc(C(=O)c3cccs3)ccc2[nH]1 [Nocodazole] | 0.345 ± 0.023 |
| CCN(CC)C(=O)/C(C#N)=C/c1cc(O)c(O)c([N+](=O)[O-])c1 [Entacapone] | 0.142 ± 0.005 |
| CCN(CC)CCOC(=O)C(c1ccccc1)C1CCCCC1 (stereo unspecified) [Drofenine hydrochloride] | 0.119 ± 0.0039 |
| Cc1c(Cl)cccc1Nc1ncccc1C(=O)O [Clonixin Lysinate] | 0.19 ± 0.011 |
| Cn1cnc2c1c(=O)[nH]c(=O)n2C [Theobromine] | 0.483 ± 0.0089 |
| COc1cc(N)c(Cl)cc1C(=O)NC1CCN(Cc2ccccc2)CC1 [Clebopride maleate] | 0.163 ± 0.016 |
| CCN1CCN(c2cc3c(cc2F)c(=O)c(C(=O)O)cn3C2CC2)CC1 [Enrofloxacin] | 0.0465 ± 0.0016 |
| Nc1ccn([C@H]2CC[C@@H](CO)O2)c(=O)n1 [Zalcitabine] | 0.288 ± 0.037 |
| COCCOC(=O)C1=C(C)NC(C)=C(C(=O)OC(C)C)C1c1cccc([N+](=O)[O-])c1 (stereo unspecified) [Nimodipine] | 0.274 ± 0.024 |
| C[C@H]1O[C@@H](O[C@H]2[C@@H](O)C[C@H](O[C@H]3[C@@H](O)C[C@H](O[C@H]4CC[C@@]5(C)[C@H](CC[C@@H]6[C@@H]5C[C@@H](O)[C@]5(C)[C@@H](C7=CC(=O)OC7)CC[C@]65O)C4)O[C@@H]3C)O[C@@H]2C)C[C@H](O)[C@@H]1O [Digoxin] | 0.28 ± 0.057 |
| COc1cccc2c1C(=O)c1c(O)c3c(c(O)c1C2=O)C[C@@](O)(C(C)=O)C[C@@H]3O[C@H]1C[C@H](N)[C@H](O)[C@H](C)O1 [Daunorubicin hydrochloride] | 0.058 ± 0.0071 |
| O=C(CCNNC(=O)c1ccncc1)NCc1ccccc1 [Nialamide] | 0.237 ± 0.041 |
| CC(=O)S[C@@H]1CC2=CC(=O)CC[C@]2(C)[C@H]2CC[C@@]3(C)[C@@H](CC[C@@]34CCC(=O)O4)[C@H]12 [Spironolactone] | 0.167 ± 0.021 |
| CCN1CCCC1CNC(=O)c1cc(S(N)(=O)=O)ccc1OC (stereo unspecified) [Sulpiride] | 0.309 ± 0.099 |
| COc1ncnc(NS(=O)(=O)c2ccc(N)cc2)c1OC [Sulfadoxine] | 0.306 ± 0.058 |
| C[C@@H]1C[C@H]2[C@@H]3C[C@H](F)C4=CC(=O)C=C[C@]4(C)[C@@]3(Cl)[C@@H](O)C[C@]2(C)[C@H]1C(=O)COC(=O)C(C)(C)C [Clocortolone pivalate] | 0.198 ± 0.0099 |
